Counter-ions that a name gives are not always drawn.
Tests used:
[1] = test system: S. cerevisiae SK1 pCDA2-eGFP (USY613), sporulating; test: CDA2-GFP sporulation assay sensitivity score (z-score vs DMSO controls); higher = stronger inhibition of sporulation, active = hit call of the paper;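 also: active if sensitivity score above 5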
[2] = test system: S. cerevisiae NKY1551 his4x/his4B, sporulating; test: HIS4 meiotic recombination assay sensitivity score (z-score vs DMSO controls); higher = stronger inhibition of sporulation/recombination, active = hit call of the paper;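 also: active if sensitivity score above 5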
[3] = test system: S. cerevisiae AD1-9 (efflux-pump deficient), vegetative growth in YPD; test: growth sensitivity score (doubling time z-score vs DMSO controls); higher = slower growth, strongly negative scores also mark growth inhibition (complete suppression), active = hit call of the paper
Procedure, shortened: (§1)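 Optical density of Saccharomyces cerevisiae cultures in microtiter plates was followed every 15 min for 24 hours after seeding at an OD600 of 0.065. Eight solvent-only wells were run per experiment. Growth sensitivity scores were found by subtracting the solvent-only mean from the compound mean and dividing by the solvent-only standard deviation.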

[4] = test system: S. cerevisiae BY4741 (wild-type), vegetative growth in YPD; test: as above
Procedure, shortened: as §1

Structure (SMILES)	CDA2-GFP sporulation assay sensitivity score [1]	HIS4 meiotic recombination assay sensitivity score [2]	growth sensitivity score [3]	growth sensitivity score [4]
COc1ccc2cc([C@H](C)C(=O)O)ccc2c1 [Naproxen sodium] (stock concentration (mM, diluted 1:100): 10)	1.69 (inactive)	-0.09 (inactive)	1.41 (inactive)	-0.72 (inactive)
O=C(NCCO[N+](=O)[O-])c1cccnc1 [Nicorandil] (stock concentration (mM, diluted 1:100): 10)	-0.11 (inactive)	0.03 (inactive)	-1.47 (inactive)	-2.59
CC=CC(=O)N(CC)c1ccccc1C [Crotamiton] (stock concentration (mM, diluted 1:100): 10.3)	2.32 (inactive)	3.54 (inactive)	0.99 (inactive)	-0.07 (inactive)
OCCN1C[C@H](O)[C@@H](O)[C@H](O)[C@H]1CO [Miglitol] (stock concentration (mM, diluted 1:100): 10)	1.46 (inactive)	-0.62 (inactive)	-2.16	-1.34 (inactive)
CO[C@H]1/C=C/O[C@@]2(C)Oc3c(C)c(O)c4c(O)c(c5c(nc6cc(C)ccn65)c4c3C2=O)NC(=O)/C(C)=C\C=C\[C@H](C)[C@H](O)[C@@H](C)[C@@H](O)[C@@H](C)[C@H](OC(C)=O)[C@@H]1C [Rifaximin] (stock concentration (mM, diluted 1:100): 10)	4.99 (inactive)	-0.87 (inactive)	-1.56 (inactive)	-1.64 (inactive)
CCC(=O)O[C@]1(C(=O)SCF)[C@H](C)C[C@H]2[C@@H]3C[C@H](F)C4=CC(=O)C=C[C@]4(C)[C@@]3(F)[C@@H](O)C[C@@]21C [Fluticasone propionate] (stock concentration (mM, diluted 1:100): 10)	-2.57 (inactive)	-1.24 (inactive)	-1.65 (inactive)	-0.58 (inactive)
CC(C(=O)O)c1ccc(CC2CCCC2=O)cc1 (stereo not given) [Loxoprofen sodium] (stock concentration (mM, diluted 1:100): 9.1)	-0.04 (inactive)	-0.15 (inactive)	-0.52 (inactive)	-0.61 (inactive)
COc1ccnc(C[S+]([O-])c2nc3cc(OC(F)F)ccc3[nH]2)c1OC (stereo not given) [Pantoprazole sodium] (stock concentration (mM, diluted 1:100): 10)	0.75 (inactive)	0.54 (inactive)	-2.1	-0.44 (inactive)
O=C1N(c2ccccc2)c2ccccc2C1(Cc1ccncc1)Cc1ccncc1 (stock concentration (mM, diluted 1:100): 10)	0.26 (inactive)	0.8 (inactive)	8.78 (active)	1.8 (inactive)
CN(C)CC[C@@H](c1ccc(Br)cc1)c1ccccn1 [Dexbrompheniramine maleate] (stock concentration (mM, diluted 1:100): 7.3)	-1.63 (inactive)	7.19 (active)	-0.16 (inactive)	-1.48 (inactive)
COCC1=C(C(=O)OC(C)OC(=O)OC(C)C)N2C(=O)[C@@H](NC(=O)/C(=N\OC)c3csc(N)n3)[C@H]2SC1 (stereo not given in full) [Cefpodoxime proxetil] (stock concentration (mM, diluted 1:100): 7.7)	-0.83 (inactive)	-1.5 (inactive)	-0.15 (inactive)	-1.13 (inactive)
CN(CCOc1ccc(CC2SC(=O)NC2=O)cc1)c1ccccn1 (stereo not given) [Rosigltazone hydrochloride] (stock concentration (mM, diluted 1:100): 8.2)	-0.4 (inactive)	2.69 (inactive)	0.66 (inactive)	2.48 (active)
Cc1sc(N)c(C(=O)c2cccc(C(F)(F)F)c2)c1C (stock concentration (mM, diluted 1:100): 10)	11.1 (active)	1.22 (inactive)	143 (active)	9.52 (active)
Nc1ccc2cn[nH]c2c1 [6-Aminoindazole] (stock concentration (mM, diluted 1:100): 10)	2.67 (inactive)	-0.24 (inactive)	-1.63 (inactive)	-0.64 (inactive)
CN1CCC(=C2c3ccccc3C=Cc3ccccc32)CC1 [Cyproheptadine hydrochloride] (stock concentration (mM, diluted 1:100): 10)	14 (active)	6.95 (active)	9.58 (active)	3.38 (active)

— the supplement of paper PMC3414501
